Compounds with a hit are over-represented: about 7.9% of the library has one in this group of screens.
KB-3-1 tox: qHTS assay for MDR1-selective chemotherapeutics: Primary screen using the parental adenocarcinoma cell KB-3-1. KB-3-1 viability, CellTiter-Glo ATP luminescence, 72 h. 400,000 tested, 1.4% active. Potency, µM (titrated, usually from 46.1 µM), most hits filed as cytotoxic. AID 1347075, 2019; further: nearly all actives have a fitted effect of over 60% in size
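Parental KB-3-1 viability, qHTS format: 72 h compound exposure, 37 °C; CellTiter-Glo; media-only wells and DMSO plates as controls; concentration-effect fits on corrected data.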
SW480 rereplic: A quantitative high throughput screen for small molecules that induce DNA re-replication in SW480 colon adenocarcinoma cells. 340,000 tested, 1.8% active. SW480 DNA re-replication, Hoechst DNA content imaging, 48 h. Potency, µM (series often up to 46.1 µM), most hits filed as activators; further: nearly all actives have a fitted effect of over 55% in size
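Hoechst fluorescence of nuclei (405 nm excitation, 500-530 nm emission) measured by plate-scanning imager after 48 hr compound exposure at 37 C; re-replication scored as increased number of nuclei with elevated intensity.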
KB-V1 cytotox: qHTS assay for MDR1-selective chemotherapeutics: Primary screen using the drug-selected MDR subline cells KB-V1. KB-V1 MDR cells viability, CellTiter-Glo, 72 h. Potency, µM (highest dose often 46.1 µM), actives largely listed as cytotoxic. 400,000 tested, 3.4% active; further: nearly all actives have a fitted effect of over 60% in size
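Cells of the MDR subline KB-V1 are plated, dosed with compound at multiple concentrations, and incubated 72 h at 37 degrees C; CellTiter-Glo is then added and luminescence read after 10 min.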
HT1080 IDH1KD tx: qHTS for induction of synthetic lethality in tumor cells producing 2HG: qHTS for the HT-1080-IDH1KD cell line | HT-1080 IDH1 knockdown viability, ATP luminescence, 48 h | Potency, µM (titrated, usually from 46.1 µM), actives largely listed as cytotoxic | 360,000 tested, 2% active
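HT-1080-IDH1KD cells (IDH1 knocked down), 750/well in RPMI with 5% FBS, treated with compound 48 h at 37 degrees C. Viability by CellTiter-Glo luminescence, normalised to DMSO and no-cell wells; concentration-response curves classed.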
MCF10A rereplic: A quantitative high throughput screen for small molecules that induce DNA re-replication in MCF 10a normal breast cells. MCF 10A DNA re-replication, Hoechst nuclear intensity, 48 h. 350,000 tested, 2.9% active. Potency, µM (titrated, usually from 46.1 µM), hits mostly activators; further: nearly all actives have a fitted effect of over 50% in size
HT1080NT lethal: qHTS for induction of synthetic lethality in tumor cells producing 2HG: qHTS for the HT-1080-NT fibrosarcoma cell line; Potency, µM (highest dose often 46.1 µM), most hits filed as cytotoxic; 360,000 tested, 1.6% active; HT-1080-NT fibrosarcoma viability, CellTiter-Glo ATP luminescence, 48 h;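 further: NT is the 2HG producing partner of a matched IDH1 knockdown line; nearly all actives have a fitted effect of over 55% in size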
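Compounds were tested in concentration-response format on HT-1080-NT cells for 48 hours at 37 degrees C. Cell viability came from CellTiter-Glo luminescence; curves were classified by r2, response magnitude and activity.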
Numbers stand for hits; . = inactive; ? = inconclusive; / = not tested or not shown; [ ] = another dose, or the depositor's remark. The call rests on the fitted dose curve; in most records, active means well fitted curve in the direction sought with a large enough effect; inconclusive means small, poorly fitted or top-dose-only effect, or another doubt; inactive means no such curve, though single readings can be large; an effect the other way counts as inactive or inconclusive.

SMILES	KB-3-1 tox	SW480 rereplic	KB-V1 cytotox	HT1080 IDH1KD tx	MCF10A rereplic	HT1080NT lethal
Cc1ccc(NNC(=O)c2c(C)noc2C)cc1Cl	.	.	.	?	.	.
O=C(OCc1ccco1)c1cccnc1	.	?	.	.	13µM	.
O=C(O)c1cccc(NC(=O)c2cc3cc(Br)cc(Br)c3oc2=O)c1	.	/	.	/	/	/
C=CCN(c1ccccc1)S(=O)(=O)c1cccc(C(=O)Nc2cc(C)ccn2)c1	?	?	?	?	.	.
CCCc1cc(=O)[nH]c(SCC(=O)NC(=O)NC2CCCC2)n1	?	.	4.1µM	.	.	.
Cc1ccc2c(c1)C(=O)N1[C@H]3c4cc(C)ccc4OC[C@@H]3[C@H](c3ccccc3)[C@]1(C)C(=O)N2	?	?	?	7.31µM	5.8µM	?
O=C(Nc1c(Cl)cc2c(c1Cl)Cc1cc([N+](=O)[O-])ccc1-2)C(Cl)Cl	?	?	?	.	18µM	.
CC1=C(C(=O)Nc2ccc(C)cc2C)C(c2ccc(O)cc2)n2nc(SCC(=O)c3ccc(C)cc3)nc2N1 (centres undefined)	.	/	?	/	/	/
CC(=O)Nc1ccc2nc(-c3cc(C)ccc3C)[nH]c2c1	?	/	16µM	/	/	/
Cc1cc(CN2CCCC(CNC(=O)c3ccc(F)cc3)C2)cc(C)c1O (centres undefined)	.	?	.	.	23µM	.
Cc1ccccc1S(=O)(=O)Cc1ccc(C(=O)NC(C)c2ccc3c(c2)OCCO3)o1 (centres undefined)	.	.	.	.	.	.
Cc1ccc(-c2ccnc(-c3ccc(O)cc3)n2)cc1	.	.	?	.	.	.
CC(C)C[C@H](N)c1cn([C@@H](CCCCN)C(=O)N2CCNCC2)nn1	?	?	?	1.2µM	.	1.6µM
CCN(CCNC(=O)C1CCCN(Cc2nc(-c3ccc(OC)cc3)oc2C)C1)c1ccccc1 (centres undefined)	?	?	?	.	?	?
C[C@H](O)C#Cc1ccc2c(c1)O[C@@H](CN(C)Cc1ccc(-c3ccccc3)cc1)[C@H](C)CN([C@@H](C)CO)S2(=O)=O	?	/	?	21µM	/	?
Cc1cc(C(=O)CSc2nnc(-c3ccco3)o2)c(C)n1-c1ccc2c(c1)OCCO2	.	.	?	.	?	.
CCOc1ccc(S(=O)(=O)N2CCC(C(=O)NCc3cccnc3)CC2)cc1C	.	.	.	.	.	.
C[C@@H]1CN([C@H](C)CO)S(=O)(=O)c2ccc(Br)cc2O[C@@H]1CN(C)Cc1ccc(-c2ccccc2)cc1	.	/	.	16µM	/	18µM
CCC(C)(c1nnnn1-c1c(C)cccc1C)N(N=O)c1cccc(C(F)(F)F)c1 (centres undefined)	?	?	16.4µM	.	.	.
Cc1ccccc1-c1nc(CN2CCCC2c2ccc(F)cc2)c(C)o1 (centres undefined)	.	.	.	.	15µM	.
Cc1ccc(SC(CC(=O)c2ccc(F)cc2)C(=O)O)cc1 (centres undefined)	.	.	.	.	?	.
ONC(=NCc1ccccc1)c1ccccc1	.	.	?	.	.	.
CC(C)CCn1c(=O)c2cccnc2n(CC(=O)Nc2ccccc2)c1=O	.	/	.	/	/	/
CCCN1CCC(=O)N(CCC#N)CC1	.	/	.	/	/	/
COc1ccc2c(c1)[nH]c(=O)c1sc3ccccc3c12	.	.	.	.	13µM	.
SMILES	KB-3-1 tox	SW480 rereplic	KB-V1 cytotox	HT1080 IDH1KD tx	MCF10A rereplic	HT1080NT lethal
COc1ccc(/C=C/C(=O)c2cc(C(=O)/C=C/c3ccc(OC)cc3)c(O)cc2O)cc1	/	/	/	.	/	.
O=C(Cn1nnc(-c2ccc(CN3CCOCC3)cc2)n1)Nc1nc(-c2ccccc2)cs1	.	.	18µM	.	.	?
O=C(Nc1ccccc1N1CCOCC1)c1ccc([N+](=O)[O-])s1	?	16.4µM	?	?	?	?
CCc1ccc2oc(-c3ccc(OC)cc3)cc(=Nc3cccc(C(=O)O)c3)c2c1	.	.	.	.	23µM	.
COc1ccc(-c2nc3c(C)cc(Br)cn3c2Cc2ccsc2)cc1OC	.	/	.	?	/	?
COc1ccccc1N1C(=O)c2cccc3c(N(C)CCO)ccc(c23)C1=O	.	.[1.84 µM]	.	.	.	.
N=C1SCC(=O)N1c1ncc(Cc2ccccc2Cl)s1	.	?	.	.	18µM	.
CC(C)c1ccccc1NC(=O)C1C2C=CC(C2)C1C(=O)O (centres undefined)	.	.	.	.	.	.
Cc1nn(C)cc1C(=O)Nc1ccc2c(c1)OCCO2	.	.	.	.	.	.
Cc1ccc(N/C(=N/S(=O)(=O)c2cccs2)c2ccccc2)c(C)c1	?	?	9.2µM	.	?	?
O=C(NCc1cccnc1)C1c2ccccc2C(=O)N1C1CCCCCCC1 (centres undefined)	.	.	.	.	.	.
Cc1ccc2c(=O)cc(CSc3ncn[nH]3)[nH]c2c1C	.	/	.	/	/	/
COc1ccc(Nc2nc3ccccc3n3nnnc23)cc1	.	.	5.8µM	?	.	.
Cc1sc2ccccc2[n+]1Cc1ccccc1	.	/	.	/	/	/
CC1CCc2cc(F)ccc2N1C(=O)CCC(=O)O (centres undefined)	.	.	.	.	.	.
CCOc1ccc(C(=O)/C=C/c2cc(OC)c(OC)c(OC)c2)cc1	?	?	?	16µM	?	?
CC(OC(=O)c1ccc(-c2ccc(O)cc2)cc1)C(=O)NC1CCCCC1C (centres undefined)	?	.	16.4µM	.	.	.
CCCN1CCN(CCNC(=O)Nc2ccccc2OCC)CC1	.	/	.	/	/	/
Cc1ccc(NC(=O)NC2CCCc3ccccc32)cc1 (centres undefined)	?	.	.	.	.	.
C=CCn1c(SCC(=O)Nc2cc(C)nn2-c2ccccc2)nnc1C1CCCCC1	.	.	5.8µM	.	.	.
CCOc1ccc(-c2nn(-c3ccccc3)cc2/C=C2\SC(N)=NC2=O)cc1C	?	.	.	.[9.24 µM]	10µM	.
CCc1cccc2c1Sc1ccccc1CC2N1CCNCC1 (centres undefined)	?	.	13µM	?	?	.
Cc1ccccc1N(C(=O)c1snc(C(N)=O)c1N)C(C(=O)NC1CCCCC1)c1ccc(O)cc1 (centres undefined)	?	16.4µM	.	9.2µM	?	?
CCc1noc(C)c1C(=O)N1CCN(S(=O)(=O)c2ccc(Cl)s2)CC1	.	.	.	.	?	.
Cc1ccc(C(=O)NCC(=O)Nc2ccc(Cl)cc2)s1	.	.	.	.	.	.
